# Screening data as filed in PubChem.
# In the library only some 10% were active in any assay of this set; here they are far more common.
# SW480 rerep – inducers of DNA re-replication in SW480 colon cancer cells; SW480 DNA re-replication, Hoechst DNA content imaging, 48 h; Potency, µM (top dose mostly 46.1 µM), inactives show top-dose re-replication activation, actives largely listed as activators; hit rate 1.8% among 340,000; also: % of control where 0% means no effect; nearly all actives have a fitted effect of over 55% in size
#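 First, 250 cells per well were seeded. Next, compound or vehicle (23 nL) was pinned in, plates sat 48 hr at 37 C. Finally Hoechst was added for 40 min before fluorescence scanning.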
# Gal4-VP16 FLuc – counter-screen for ROR gamma inhibitors: Gal4-VP16 reporter; Drosophila S2 Gal4-VP16 UAS-luciferase, luminescence, 20 h; Potency, µM (highest dose often 53.6 µM), inactives show at the highest dose activity, negative = inhibition, usual class: inhibitors; hit rate 3.5% among 310,000; AID 2546;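 also: Gal4-VP16 expression switched on by copper sulfate through the metallothionein promoter; % is scaled to controls: 0 for no effect and ±100 for the full control effect; nearly all actives have a fitted effect of over 50% in size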
# KB-3-1 tox – kills parental KB-3-1 adenocarcinoma cells; KB-3-1 viability, CellTiter-Glo ATP luminescence, 72 h; Potency, µM (series often up to 46.1 µM), most hits filed as cytotoxic; hit rate 1.4% among 400,000; also: % is scaled to controls: 0 for no effect and ±100 for the full control effect; nearly all actives have a fitted effect of over 60% in size
#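 Here the drug-naive KB-3-1 line serves as comparator for MDR sub-line selectivity; cells received compound titrations, 72 h at 37 °C, then CellTiter-Glo readout.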
# KB-V1 cytotox – kills drug-selected multidrug resistant KB-V1 cells; KB-V1 MDR cells viability, CellTiter-Glo, 72 h; Potency, µM (titrated, usually from 46.1 µM), most hits filed as cytotoxic; hit rate 3.4% among 400,000; AID 1347076; also: % is scaled to controls: 0 for no effect and ±100 for the full control effect; nearly all actives have a fitted effect of over 60% in size
#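 KB-V1, DMEM (no phenol red) + 10% FBS; cpd pin-transferred, titration series; 72 h, 37 degrees C; CellTiter-Glo, luminescence. Data normalized, curve-fit.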
# RORg inh – blocks mouse ROR gamma transcriptional activity; P51450; Drosophila S2 Gal4-RORgamma UAS-luciferase reporter, 20 h; hit rate 5.4% among 310,000; Potency, µM (series often up to 53.6 µM), without a hit: at the highest dose activity change, negative = inhibition, usual class: inhibitors; AID 2551; also: % is scaled to controls: 0 for no effect and ±100 for the full control effect; nearly all actives have a fitted effect of over 60% in size
# Target sequence (P51450 whole entry, looked up, the tested form may be a part): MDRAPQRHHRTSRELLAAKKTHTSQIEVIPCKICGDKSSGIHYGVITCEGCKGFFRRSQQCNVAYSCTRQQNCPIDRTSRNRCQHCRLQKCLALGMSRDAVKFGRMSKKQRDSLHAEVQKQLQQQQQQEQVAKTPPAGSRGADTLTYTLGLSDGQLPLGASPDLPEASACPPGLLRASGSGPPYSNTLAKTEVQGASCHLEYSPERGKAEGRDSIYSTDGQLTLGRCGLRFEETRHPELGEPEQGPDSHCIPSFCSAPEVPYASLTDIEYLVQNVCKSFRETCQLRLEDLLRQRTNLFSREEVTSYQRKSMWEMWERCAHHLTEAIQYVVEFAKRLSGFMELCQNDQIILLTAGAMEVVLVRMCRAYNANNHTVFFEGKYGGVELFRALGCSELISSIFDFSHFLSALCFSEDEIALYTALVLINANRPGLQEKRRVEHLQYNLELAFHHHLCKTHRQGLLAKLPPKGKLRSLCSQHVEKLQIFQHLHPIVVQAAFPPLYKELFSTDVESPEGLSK
#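 Luminescence from a UAS-regulated Photinus luciferase reporter in stably transfected Drosophila Schneider cells is measured; decreased signal marks ROR gamma inhibition. Fusion expression is induced by 700 uM copper sulfate for 20 hr.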
# MCF10A rereplic – induces DNA re-replication in MCF 10a normal breast cells. MCF 10A DNA re-replication, Hoechst nuclear intensity, 48 h. Potency, µM (top dose mostly 46.1 µM), for inactives: at the highest dose activity, positive = re-replication, actives largely listed as activators. hit rate 2.9% among 350,000; also: % of control where 0% means no effect; nearly all actives have a fitted effect of over 50% in size
# * hit, by the source's call; i = inactive; u = inconclusive; x = not tested or not shown; ! = not active in a repeat; [ ] = another dose, or the depositor's remark. Calls follow the shape of the dose curve; as a rule, active = well fitted curve in the direction sought with a large enough effect; inconclusive = small, poorly fitted or top-dose-only effect, or another doubt; inactive = no such curve, though single readings can be large; an effect the other way counts as inactive or inconclusive. Potency is read from the fitted curve at half-maximal effect.
SMILES,SW480 rerep,Gal4-VP16 FLuc,KB-3-1 tox,KB-V1 cytotox,RORg inh,MCF10A rereplic
O=c1oc(-c2ccccc2)cc(Cl)c1Cl,9.2µM*,10µM*,u,u,11µM*,2.9µM*
Cc1ccc(-n2nc(C)c3c(C(=O)OCC(=O)N(C)C4CCS(=O)(=O)C4)cc(-c4ccccc4)nc32)cc1 (stereo unspecified),4%,-6%,i,i,-26%,21µM*!
CCC1CCCCN1CCCNC(=O)c1[nH]c2ccccc2c1Sc1ccc(Cl)cc1 (stereo unspecified),x,x,i,i,x,x
O=C(Cc1cccc2ccccc12)N/N=C/C=C/c1cccc([N+](=O)[O-])c1,-5%,u,i,u,13µM*,13%
Cc1nnc(SCC(=O)Nc2cccc(S(N)(=O)=O)c2)n1-c1ccccc1,0%,-9%,i,i,-14%,3%
O=C(N/N=C/c1cccs1)c1cncc(Br)c1,3%,2µM*,i,i,1µM*,18%
CNC(=S)Nc1cc(C)ccc1OC(F)F,-6%,-16%,i,i,u,2%
COc1ccc(OC)c(NC(=O)c2cccc(NC(=O)c3ccco3)c2)c1,x,x,i,i,x,x
CCc1ccc(NC(=O)N2CCN(c3nnc(C)c4c(C)n(-c5ccc(Cl)cc5)nc34)CC2)cc1,x,x,u,i,x,x
FC(F)Oc1ccc(NC(=S)NCc2ccccc2)cc1,3%,u,u,u,13µM*,-3%
O=C(NCc1ccc(F)cc1)c1cc(-c2ccc(Cl)cc2)n[nH]1,x,x,i,i,x,x
CC[N+]1(C)CCC(O)(c2ccc(OC)cc2)C(C(=O)c2ccc(OC)cc2)C1 (stereo unspecified),2.9µM*,x,u,u,x,4.6µM*
CC1(C)CC(=O)C=C(c2ccc(-c3ccc4[nH]ccc4c3)cc2)C1=O,x,x,8.2µM*,u,x,x
O=C(c1cccnc1)N1CCN(Cc2ccc3ccccc3c2)CC1,0%,4%,u,u,7%,18µM*
NNC(=O)c1sccc1OCc1ccc(F)cc1,-8%,-2%,i,u,13%,-9%
Cc1ccc(-c2cc(C(=O)N/N=C/c3c(C)nn(-c4ccccc4)c3C)n[nH]2)s1,1.3µM*,u,i,i,-5%,u
C=C(C)COc1ccc(-c2n[nH]c(C)c2Oc2ccccc2OC)c(O)c1,25%,-16%,u,u,1.6µM*,u
Cc1cccc(Cc2c(C)nc3c(-c4ccccc4)c(C)[nH]n3c2=O)c1,x,x,10µM*,i,x,x
C/C(CC(=O)Nc1ccccn1)=N\NC(=O)c1ccccc1O,1.3µM*,u,u,i,-26%,14%
FC(F)(F)c1cccc(Nc2cc(-c3ccccc3)nc3ncnn23)c1,-2%,-11%,i,u,2µM*,-2%
COc1ccc(N2C(=O)CSC2c2cccs2)cc1 (stereo unspecified),18µM*,3%,i,u,u,u
CCN(CC)S(=O)(=O)c1ccc(C)c(C)c1,-1%,-5%,i,i,u,0%
O=C(c1cc([N+](=O)[O-])ccc1N1CCCCC1)N1CCc2ccccc21,6.5µM*,-17%,5.8µM*,5.8µM*,-12%,3.7µM*
COc1ccc(CCNC(=O)c2cc([N+](=O)[O-])ccc2N2CCOCC2)cc1,u,x,i,u,x,u
C=CCN(c1ccccc1OC)S(=O)(=O)c1cccc(C(=O)OC2CCOC2=O)c1 (stereo unspecified),-1%,x,i,i,x,-27%
SMILES,SW480 rerep,Gal4-VP16 FLuc,KB-3-1 tox,KB-V1 cytotox,RORg inh,MCF10A rereplic
CC(C)(C)NC(=O)C(c1ccc(F)cc1)N(Cc1ccco1)C(=O)c1csnn1 (stereo unspecified),-2%,0%,i,i,1%,1%
O=C(Nc1nc(-c2cccc3ccccc23)cs1)c1cnccn1,u,u,i,u,14µM*,18µM*
O=C(COc1ccc(S(=O)(=O)N2CCOCC2)cc1)NC1CCCCC1,-7%,x,i,u,x,u
COc1cc(O)c(C(CC(=O)N2CCCCC2)c2ccc3c(c2)OCO3)c(OC)c1 (stereo unspecified),-3%,-5%,i,i,14µM*,7%
COc1ccc(N2CCOCC2)c(NC(=O)c2cc3ccccc3o2)c1,u,-19%,i,12µM*,-37%,u
CN(C)C(=O)c1ccc(-c2n[nH]c(=O)c3ccccc23)cc1,-2%,-4%,i,i,1%,0.82µM*
Cc1ccc(SC(CC(=O)c2ccc(C)cc2)C(=O)O)cc1 (stereo unspecified),u,u,i,u,u,u
COc1ccc2c(CNC3CCC(C)CC3)c(C(=O)O)n(Cc3ccc(F)cc3)c2c1 (stereo unspecified),x,x,i,i,x,x
COc1cc2c(cc1OC)n(CC(=O)NC1CCCCCC1)n1c(C)cc(=O)nc21,-7%,-5%,i,u,10%,-2%
COc1ccc(S(=O)(=O)N(C)C)cc1NC(=O)c1ccc(OCC2CCCO2)cc1 (stereo unspecified),x,x,i,i,x,x
COc1cc(-c2ccc3ncnc(NCC4CCCO4)c3c2)cc(OC)c1OC (stereo unspecified),x,x,i,i,x,x
O=C(Nc1nnc(-c2ccc(Br)cc2)o1)c1ccco1,4%,x,u,u,x,16%
O=c1cc(N2CCCCC2)c(-c2ccccc2)nn1Cc1ccc(Cl)cc1,u,-23%,u,u,u,16µM*
O=c1c2cc(NC(=S)NC3CCCC3)ccc2nc2n1CCCCC2,-7%,-10%,i,21µM*,u,13%
CCOC(=O)C(=Cc1ccc(-n2cncn2)cc1)C(=O)OCC,16µM*,-93%,u,i,u,4.6µM*
Cc1cc(NC(=O)CSc2nc(-c3cccc(F)c3)nc3c2c(=O)n(C)c(=O)n3C)no1,x,x,i,i,x,x
O=C(COC(=O)C1Cc2ccccc2CN1C(=O)c1ccccc1Cl)Nc1ccc(N2CCOCC2)cc1 (stereo unspecified),26%,-12%,i,15µM*,43%,8%
OCCCNc1ncnc2scc(-c3ccc(Cl)cc3)c12,-7%,7%,i,u,u,2%
C=CC1CO1 (stereo unspecified),x,6%,x,x,-14%,x
CCn1c(C)cc(C(=O)CSc2nnc(C3CC3)n2C2CC2)c1C,x,x,i,i,x,x
CCC(CC)c1nnc(NC(=O)c2ccc([N+](=O)[O-])cc2)s1,-5%,u,i,21µM*,-11%[10 µM],-1%
O=C(NCC1(c2ccccc2)CCCC1)C(=O)NCC1(c2ccccc2)CCCC1,-7%,5%,i,i,4%,16%
